MOR-DOR inv ag = inverse agonists of human mu-delta opioid receptor heterodimerization; actives 0.21% (n = 340,000); P35372+P41143; inhibition, % at 9.3 µM; AID 504357; cell-based MOR-DOR heterodimer luminescence, inverse agonism; in the data active means inhibition above about 22%, passing the limit was not always enough
pCIP destab = lowers stability of the mouse p/CIP coactivator protein; Q05BA5; F442A p/CIP-EGFP cells, EGFP fluorescence, 16 h; decrease of EGFP signal, % at 10 µM; actives 0.01% (n = 290,000);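 active means EGFP signal decrease of at least 30% at 10 µM or well 3 SD below plate mean, unless failing retest; inactive means the rest, including hits failing retest or dose response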
HTR5A inv ag = inverse agonist of human HTR5A in OPRM1-OPRD1 counter-screen; HTR5A cell line, luminescence, inverse agonism; actives 0.083% (n = 340,000); inhibition, % at 9.3 µM; P47898; in the data active means inhibition mostly above about 23%, no sharp cut-off; inactive means mostly below about 18%
MOR-DOR ag-1 = OPRM1-OPRD1 heterodimerization agonism; AID 504326; cells, luminescence; actives 0.3% (n = 340,000); activation, % at 9.3 µM
HTR5A ag ctr = counter-screen for OPRM1-OPRD1 agonists: human HTR5A agonism. P47898. HTR5A agonist assay, luminescence, cell-based. activation, % at 9.3 µM. actives 0.61% (n = 340,000). AID 504692; in the data active means activation mostly above about 9.5%, no sharp cut-off; inactive means mostly below about 7.6%
beta cell repl = inducers of beta-cell replication in MIN6 cells; actives 0.29% (n = 330,000); MIN6 cells proliferation, ATPlite luminescence, 48 h; cells starved in 0.2% serum; 100% = growth in 10% serum; proliferation, % at 10 µM; AID 2380;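 active means compounds whose signal lies at least 3.5 SD above the mean of all wells on their plate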
MOR-DOR ag-2 = promotes OPRM1-OPRD1 heterodimerization in HTR5A counter-screen | shares compounds with HTR5A ag ctr | U2OS counter-screen cells, complementation luminescence, 3 h | activation, % at 9.3 µM | actives 13% (n = 800) | AID 504913
HTR5A ag confirm = HTR5A (human) agonism, confirmation | shares compounds with HTR5A ag ctr | HTR5A agonist cell assay, luminescence | activation, % at 9.3 µM | actives 17% (n = 800) | AID 504915; in the data active means activation above about 17%
Large screens that a line does not name were inactive (follow-up assays come after a bar, where shown). The list is not random: actives were taken first. Their share in the collection is about 1.4%. Unless noted, no stated cut-off is given here; in the data, active means activation above about 18%; inactive means the rest.

CCOc1ccc(NC(=O)CN(C)C(=O)c2sccc2-c2ccccc2)cc1OCC	none (no result: pCIP destab)
O=C(CSc1n[nH]c(=O)n1C1CC1)Nc1ccc(F)c([N+](=O)[O-])c1	HTR5A ag ctr 14 (no result: pCIP destab) | MOR-DOR ag-2 51 | HTR5A ag confirm inactive
O=C(NCCc1c[nH]c2ccccc12)C(=O)NCC1OCCCN1S(=O)(=O)c1cc(F)ccc1F (stereo unspecified)	HTR5A ag ctr 36 | MOR-DOR ag-2 inactive | HTR5A ag confirm inactive
COc1ccccc1C(CNC(=O)c1cccc(NS(=O)(=O)c2ccc(C)c(F)c2)c1)N(C)C (stereo unspecified)	none (no result: pCIP destab)
O=C(COC(=O)/C=C/c1ccc([N+](=O)[O-])cc1)NCC1CCCCC1	none (no result: pCIP destab)
CC(=O)NS(=O)(=O)c1ccc(NC(=O)C(C)NS(=O)(=O)/C=C/c2ccccc2)cc1 (stereo unspecified)	none (no result: pCIP destab)
O=C(N/N=C/c1ccc(Br)cc1)c1ccc(NC(=O)c2ccccc2)cc1	none (no result: pCIP destab, beta cell repl)
COc1ccc(N(C(=O)CCl)C(C(=O)NC2CCCCC2)c2cccnc2)cc1 (stereo unspecified)	none
COc1ccc(C2C(C(=O)c3ccc(C)o3)=C(O)C(=O)N2Cc2cccnc2)cc1 (stereo unspecified)	HTR5A ag ctr 15 | MOR-DOR ag-2 182 | HTR5A ag confirm inactive
OCC1=C[C@@H](O)[C@@H]2C=CO[C@@H](O[C@@H]3O[C@H](CO)[C@@H](O)[C@H](O)[C@H]3O)[C@H]12	none (no result: pCIP destab)
O=C(NC1CCN(Cc2ccccc2)CC1)c1cccc(S(=O)(=O)Nc2ccc(SC(F)F)cc2)c1	HTR5A ag ctr 19 (no result: pCIP destab) | MOR-DOR ag-2 inactive | HTR5A ag confirm inactive
CSCCC(NC(=O)COc1ccccc1)C(=O)N(C)Cc1ccc(SC)cc1 (stereo unspecified)	none (no result: pCIP destab)
Cc1ccc(S(=O)(=O)NC(=NC2CCCCC2)c2ccc(Cl)cc2)cc1	HTR5A ag ctr 14 | MOR-DOR ag-2 inactive | HTR5A ag confirm inactive
Cc1ccc(NC(=O)CCCNC(=O)c2ccc(Cl)cc2)c(O)c1	none
Cc1ccnc(NS(=O)(=O)c2ccc(Oc3ccccc3)cc2)c1	none
COc1ccc(/C=N/NC(=O)CNS(=O)(=O)c2ccccc2)cc1	HTR5A ag ctr 21 (no result: pCIP destab) | MOR-DOR ag-2 inactive | HTR5A ag confirm inactive
O=C(N/N=C/c1ccc(O)cc1)c1ccc(COc2cc(Cl)ccc2Cl)o1	HTR5A ag ctr 14 | MOR-DOR ag-2 41 | HTR5A ag confirm inactive
COc1ccc(Cl)cc1S(=O)(=O)N1CCCC1=O	none
O=C(/C=C/c1cccc(Cl)c1)NCc1cccs1	none
CCNC(=S)NNc1nncc2ccccc12	HTR5A ag ctr 16 | MOR-DOR ag-2 36 | HTR5A ag confirm inactive
CCOc1ccc(S(=O)(=O)N2CCOCC2)cc1NC(=O)CSCc1ccc(C)cc1	none (no result: pCIP destab)
COc1ccccc1CN(C)C(=O)COC(=O)c1cc(C)oc1C	none (no result: pCIP destab)
CCOC(=O)CCSc1nc(-c2ccc3c(c2)OCO3)cc(C(F)(F)F)c1C#N	HTR5A ag ctr 18 | MOR-DOR ag-2 inactive | HTR5A ag confirm inactive
Cc1c(N=CC=Nc2c(C)n(C)n(-c3ccccc3)c2=O)c(=O)n(-c2ccccc2)n1C	none (no result: MOR-DOR inv ag, HTR5A inv ag, MOR-DOR ag-1, HTR5A ag ctr, beta cell repl)
CCCCCCN(C(=O)CCCCCN1C(=O)NC(c2ccc([N+](=O)[O-])cc2)C(C(=O)OCc2ccccc2)=C1C)C(C(=O)NCCCC)C1CCCCC1 (stereo unspecified)	none (no result: pCIP destab, beta cell repl)
CCCCNC(=O)CCn1c(=O)c2ccccc2n(Cc2ccc(Cl)cc2)c1=O	HTR5A ag ctr 18 | MOR-DOR ag-2 inactive | HTR5A ag confirm inactive
CC1(OC(=O)CCc2ccccc2)C(=O)C=C2C=C(c3ccc(C#N)cc3)N(CCc3c[nH]c4ccccc34)C=C2C1=O (stereo unspecified)	HTR5A ag ctr 20 | MOR-DOR ag-2 inactive | HTR5A ag confirm inactive
CCn1nc(C(=O)N2CCc3ccccc32)c2ccccc2c1=O	none (no result: pCIP destab)
COC(=O)C1NN=C(C(=O)c2ccccc2)C1c1ccccc1 (stereo unspecified)	none
Cn1cc(C(=O)NCC2COc3ccccc3O2)c(=O)c2cc(S(=O)(=O)N3CCCCC3)ccc21 (stereo unspecified)	HTR5A ag ctr 49 | MOR-DOR ag-2 inactive | HTR5A ag confirm inactive
O=C(NCCc1c[nH]c2ccccc12)C(=O)NCC(c1ccco1)N1CCN(c2ccc(F)cc2)CC1 (stereo unspecified)	HTR5A ag ctr 47 | MOR-DOR ag-2 inactive | HTR5A ag confirm 56
O=C(N/N=C/c1cc([N+](=O)[O-])ccc1Cl)c1cc(-c2ccccc2)nc2ccccc12	HTR5A ag ctr 16 | MOR-DOR ag-2 inactive | HTR5A ag confirm inactive
O=C(Cn1ccccc1=O)Nc1ccc(Cl)c(S(=O)(=O)N2CCCCC2)c1	none (no result: pCIP destab)
CCc1ccc(Nc2nnc(SCC(=O)NC(=O)c3cccn3C)s2)cc1	HTR5A ag ctr 15 | MOR-DOR ag-2 inactive | HTR5A ag confirm inactive
COc1ccc(S(=O)(=O)NC(C(=O)OCC(=O)Nc2ccc(N3CCOCC3)cc2)C(C)C)cc1 (stereo unspecified)	HTR5A ag ctr 16 (no result: pCIP destab, beta cell repl) | MOR-DOR ag-2 inactive | HTR5A ag confirm inactive
Cc1ccnc(NC(=O)c2cccc3ccccc23)c1	HTR5A ag ctr 17 | MOR-DOR ag-2 inactive | HTR5A ag confirm inactive
Cc1ccc(C(=O)NCC(=O)OCC(=O)Nc2ccccc2[N+](=O)[O-])cc1	none
COc1ccc(Cl)cc1NC(=O)COC(=O)c1c(-c2ccccc2)noc1C	none (no result: pCIP destab)
O=C(O/N=C(\c1ccccc1)c1ccccn1)c1cccc2ccccc12	HTR5A ag ctr 39 | MOR-DOR ag-2 133 | HTR5A ag confirm inactive
Cc1onc(-c2ccccc2)c1C(=O)N(CC(C)C)c1c(N)n(CC(C)C)c(=O)[nH]c1=O	none (no result: pCIP destab)
CCN(CC)CCCN(Cc1cc2cc3c(cc2[nH]c1=O)OCO3)C(=S)NCCCN(C)C	none
CC(C(=O)OCC(=O)N1CCN(c2ccccc2)CC1)N1C(=O)c2ccccc2C1=O (stereo unspecified)	HTR5A ag ctr 19 (no result: pCIP destab) | MOR-DOR ag-2 inactive | HTR5A ag confirm inactive
CC(C)(c1ccccc1)c1ccc(OCCN2CCOCC2)cc1	HTR5A ag ctr 14 | MOR-DOR ag-2 128 | HTR5A ag confirm inactive
CN(CCOc1ccccc1Cl)Cc1ccccc1	none
NC(=O)c1ccc(SCC(=O)NC2CCCCC2)c([N+](=O)[O-])c1	HTR5A ag ctr 14 | MOR-DOR ag-2 inactive | HTR5A ag confirm inactive
O=C(COC(=O)CCC(=O)c1cccs1)Nc1cccc(F)c1	HTR5A ag ctr 18 (no result: pCIP destab) | MOR-DOR ag-2 inactive | HTR5A ag confirm inactive
